Where a name gives a salt, the structure may show the parent alone. ± gives the standard deviation of the averaged measurements. Over roughly 1,300 compounds, “normalised cell viability” has its median near 1; the lowest 2% begin near 0.15. The entries come from a sample that favours the lowest values as a whole.
Tested on: V-C8 + BRCA2 (BRCA2-proficient hamster cells)
Test: normalised cell viability (fraction of plate median); higher = more viable cells (less toxic)
Conditions: 5 µM
Method in brief: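 Hamster V-C8 cells with and without restored BRCA2 were exposed in 96-well plates to library drugs at 5 μM for 3 days (screen 1) or 6 days (screen 2). Cell viability was scored by resazurin assay, then median-plate normalised, averaging triplicate wells.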

| SMILES | normalised cell viability (treatment time: 3 days) | normalised cell viability (treatment time: 6 days) |
| --- | --- | --- |
| CC(C)[N+](C)(CCC(C(N)=O)(c1ccccc1)c1ccccc1)C(C)C [Isopropamide iodide] | 1.04 ± 0.062 | 1.02 ± 0.11 |
| COc1ccc2c(c1)[C@]13CCCC[C@@H]1[C@H](C2)N(C)CC3 [Dextromethorphan hydrobromide monohydrate] | 1.13 ± 0.078 | 1.02 ± 0.054 |
| CCC(C)C1O[C@]2(C=C[C@@H]1C)C[C@@H]1CC(C/C=C(\C)[C@@H](OC3C[C@H](OC)[C@@H](OC4C[C@H](OC)[C@@H](O)[C@H](C)O4)[C@H](C)O3)[C@@H](C)/C=C/C=C3\COC4[C@H](O)C(C)=CC(C(=O)O1)[C@]34O)O2 (stereo not given in full) [Avermectin B1a] | 0.303 ± 0.021 | 0.193 ± 0.025 |
| OC(c1ccccc1)(c1ccccc1)C1CCNCC1 [Azacyclonol] | 0.985 ± 0.041 | 1.03 ± 0.042 |
| CC[C@@]1(O)C(=O)OCc2c1cc1n(c2=O)Cc2cc3ccccc3nc2-1 [Camptothecine (S,+)] | 0.142 ± 0.014 | 0.124 ± 0.012 |
| CN1CCC2(C)c3cc(O)ccc3N(C)C12 (single isomer, unassigned; (-)) [(-)-Eseroline fumarate salt] | 0.694 ± 0.028 | 0.769 ± 0.015 |
| C[C@@H]1C[C@@H]([C@H](O)CC2CC(=O)NC(=O)C2)C(=O)[C@@H](C)C1 [Cycloheximide] | 0.146 ± 0.008 | 0.138 ± 0.016 |
| C[C@]12C[C@H]3S[C@H]3C[C@@H]1CC[C@@H]1[C@@H]2CC[C@]2(C)[C@@H](O)CC[C@@H]12 [Epitiostanol] | 1.02 ± 0.019 | 1.05 ± 0.022 |
| CNCC(O)c1ccc(O)cc1 (racemic) [(+,-)-Synephrine] | 1.01 ± 0.085 | 1.01 ± 0.022 |
| NCC(CC(=O)O)c1ccc(Cl)cc1 (racemic) [Baclofen (R,S)] | 0.897 ± 0.079 | 0.956 ± 0.083 |
| CC(=O)NC1CCSC1=O (racemic) [N-Acetyl-DL-homocysteine Thiolactone] | 1.05 ± 0.096 | 1.06 ± 0.11 |
| CCCCCC[C@H]1C(=O)O[C@H](C)[C@H](NC(=O)c2cccc(NC=O)c2O)C(=O)O[C@@H](C)[C@@H]1OC(=O)CC(C)C [Antimycin A] | 0.148 ± 0.012 | 0.124 ± 0.011 |
| CO[C@]12C[C@@H](COC(=O)c3cncc(Br)c3)CN(C)[C@@H]1Cc1cn(C)c3cccc2c13 [Nicergoline] | 0.81 ± 0.019 | 0.926 ± 0.01 |
| C=C1CC[C@@]2(O)[C@H]3Cc4ccc(O)c5c4[C@@]2(CCN3CC2CC2)[C@H]1O5 [Nalmefene hydrochloride] | 1 ± 0.043 | 1.07 ± 0.15 |
| COc1ccc(CCN2CCC(Nc3nc4ccccc4n3Cc3ccc(F)cc3)CC2)cc1 [Astemizole] | 0.118 ± 0.0065 | 0.102 ± 0.0063 |
| CCC(=O)O[C@H]1CC[C@H]2[C@@H]3CCC4=CC(=O)CC[C@]4(C)[C@H]3CC[C@]12C [Testosterone propionate] | 0.906 ± 0.085 | 1 ± 0.1 |
| NCCC(O)C(=O)NC1CC(N)C(OC2OC(CN)C(O)[C@H](O)[C@@H]2N)[C@H](OC2O[C@H](CO)[C@@H](O)[C@@H]2O)[C@@H]1O (stereo not given in full) [Butirosin disulfate salt] | 0.979 ± 0.026 | 0.868 ± 0.3 |
| O=C(CCCN1CCC2(CC1)C(=O)NCN2c1ccccc1)c1ccc(F)cc1 [Spiperone] | 1.07 ± 0.04 | 0.997 ± 0.072 |
| Fc1ccc(C(OCCN2CCN(CCCc3ccccc3)CC2)c2ccc(F)cc2)cc1 | 0.18 ± 0.0028 | 0.191 ± 0.0064 |
| C[CH2][Hg][S]c1ccccc1C(=O)[O-].[Na+] [Thimerosal] | 0.106 ± 0.0062 | 0.118 ± 0.007 |
| C[C@@H]1CC[C@H]2[C@@H](C)C(=O)O[C@@H]3O[C@@]4(C)CC[C@@H]1[C@]32OO4 [Artemisinin] | 0.794 ± 0.024 | 0.87 ± 0.095 |
| CCCC(C)(COC(N)=O)COC(=O)NC(C)C (stereo not given) [Carisoprodol] | 0.992 ± 0.042 | 1.09 ± 0.04 |
| CN1[C@@H]2CC[C@H]1C[C@@H](OC1c3ccccc3CCc3ccccc31)C2 [Deptropine citrate] | 0.931 ± 0.016 | 0.869 ± 0.065 |
| COc1cc([C@@H]2c3cc4c(cc3[C@H](O)[C@H]3COC(=O)[C@H]23)OCO4)cc(OC)c1OC [Podophyllotoxin] | 0.143 ± 0.0046 | 0.136 ± 0.016 |
| CCC(=O)O[C@@](Cc1ccccc1)(c1ccccc1)[C@@H](C)CN(C)C [Levopropoxyphene napsylate] | 0.979 ± 0.083 | 1.058 ± 0.0096 |
| C=C1[C@@H]2CC[C@H]3[C@]4(C)C[C@H](O[C@@H]5O[C@H](CO)[C@@H](OS(=O)(=O)O)[C@H](OS(=O)(=O)O)[C@H]5OC(=O)CC(C)C)C[C@@H](C(=O)O)[C@H]4CC[C@]3(C2)[C@@H]1O [Atractyloside potassium salt] | 1.08 ± 0.093 | 1.15 ± 0.031 |
| CN1[C@@H]2CC[C@H]1C[C@@H](OC(=O)C(CO)c1ccccc1)C2 (stereo not given in full) [Atropine sulfate monohydrate] | 0.925 ± 0.033 | 0.988 ± 0.053 |
| CC(CCc1ccccc1)NC(C)C(O)c1ccc(O)cc1 (stereo not given) [Nylidrin] | 1.02 ± 0.0065 | 1.02 ± 0.051 |
| CC(C)(N)Cc1ccccc1 [Phentermine hydrochloride] | 1 ± 0.041 | 0.995 ± 0.023 |
| C[C@]12CC[C@H](O)C[C@H]1CC[C@@H]1[C@@H]2C[C@@H](O)[C@]2(C)[C@@H](C3=CC(=O)OC3)CC[C@]12O [Digoxigenin] | 0.962 ± 0.11 | 0.986 ± 0.056 |
